Compound activity from PubChem.
Most compounds without a hit are left out; they make up all but 8.5% or so of the library.
KDM4E inh = inhibitors of human JMJD2E histone demethylase. JMJD2E catalytic domain, FDH-coupled NADH fluorescence (FDH is formaldehyde dehydrogenase). Potency, µM (doses to about 57.1 µM), for the others: top-dose activity change, negative = inhibition, actives largely listed as inhibitors. actives 1.6% (n = 230,000);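 further: potency means the concentration at half of the fitted maximal effect; 0% = wells with enzyme and -100% = buffer wells without enzyme; nearly all actives have a fitted effect of over 50% in size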
Target sequence (B2RXH2 1-337 limits assumed): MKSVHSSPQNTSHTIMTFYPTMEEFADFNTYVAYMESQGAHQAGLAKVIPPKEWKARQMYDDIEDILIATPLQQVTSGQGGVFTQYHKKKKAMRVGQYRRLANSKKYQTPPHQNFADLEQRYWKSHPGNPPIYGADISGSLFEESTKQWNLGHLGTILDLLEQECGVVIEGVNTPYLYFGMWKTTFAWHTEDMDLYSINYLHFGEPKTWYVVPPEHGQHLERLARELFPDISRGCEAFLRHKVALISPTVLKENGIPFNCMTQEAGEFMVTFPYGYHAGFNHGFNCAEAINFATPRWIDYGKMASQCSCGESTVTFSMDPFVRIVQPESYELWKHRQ
NPSR antagonist = neuropeptide S receptor (human) antagonism, cAMP. Q6W5P4. CHO-NPSR cells, cAMP TR-FRET, antagonist mode. Potency, µM (highest dose often 38.3 µM), without a hit: at the top dose activity change, negative = inhibition, hits mostly inhibitors. actives 1% (n = 220,000). AID 1461; active means well fitted curve in the direction sought with a large enough effect; inconclusive means small, poorly fitted or top-dose-only effect, or another doubt; inactive means no such curve, though single readings can be large; an effect the other way counts as inactive or inconclusive; further: potency means the concentration at half of the fitted maximal effect; nearly all actives have a fitted effect of over 50% in size
Target sequence (Q6W5P4 whole entry, looked up): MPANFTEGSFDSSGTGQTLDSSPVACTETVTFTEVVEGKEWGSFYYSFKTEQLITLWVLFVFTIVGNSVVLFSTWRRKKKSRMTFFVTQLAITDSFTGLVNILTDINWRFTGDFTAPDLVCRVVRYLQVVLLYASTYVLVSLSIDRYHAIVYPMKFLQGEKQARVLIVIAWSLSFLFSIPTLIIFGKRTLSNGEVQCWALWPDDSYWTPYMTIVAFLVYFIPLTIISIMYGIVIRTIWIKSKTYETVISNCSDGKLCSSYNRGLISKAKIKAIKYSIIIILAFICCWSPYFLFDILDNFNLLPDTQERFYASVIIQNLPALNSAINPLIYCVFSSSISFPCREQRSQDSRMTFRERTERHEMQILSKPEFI
Coupling enz = inhibits coupling enzyme system, counter-screen for aldolase hits. activity change, negative = inhibition, % at 58.2 µM, hits read low. coupling enzyme system counterscreen, AmpLite Red fluorescence. actives 0.67% (n = 290,000); in the data active means activity change below about -30%
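Fluorescence at 525 nm excitation and 598 nm emission measured inhibition of the coupled detection system without aldolase. Compounds (at 57.5 uM final) were preincubated 10 min at room temperature with coupling enzyme reagent before a 20 min substrate/AmpLite Red step.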
Sfp PPTase inh = Sfp phosphopantetheinyl transferase inhibition | Potency, µM, for inactives: largest response in the series, negative = inhibition, actives largely listed as inhibitors | actives 3.5% (n = 310,000) | AID 1490 | Q9F4F7 | Biochemical Sfp PPTase activity, qHTS; active means well fitted curve in the direction sought with a large enough effect; inconclusive means small, poorly fitted or top-dose-only effect, or another doubt; inactive means no such curve, though single readings can be large; an effect the other way counts as inactive or inconclusive;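 further: the enzyme is Sfp with the accession as filed and its product quenches rhodamine fluorescence; potency means the concentration at half of the fitted maximal effect; 0% = enzyme reaction without inhibitor and -100% = no enzyme wells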
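Step 1, compound plus 15 nM Sfp-PPTase, 15 min, room temperature. Step 2, add rhodamine-CoA (5 uM) and BHQ-2-YbbR (12.5 uM). Step 3, read 525/598 nm fluorescence at 0 and 30 min.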
ALDH1A1 block = inhibitors of human aldehyde dehydrogenase 1A1. P00352. Purified ALDH1A1, NADH fluorescence, propionaldehyde substrate. Potency, µM (series often up to 75.3 µM), for inactives: at the top dose activity, negative = inhibition, usual class: inhibitors. actives 7.3% (n = 220,000);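 further: potency means the concentration at half of the fitted maximal effect; plate controls were no enzyme wells and a reference inhibitor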
GoLoco inh red = blocks human Gai1 binding to RGS12 GoLoco peptide, red readout; Gai1:RGS12 GoLoco peptide FP, rhodamine, 10 min; actives 0.44% (n = 230,000); Potency, µM (series often up to 61.6 µM), for inactives: at the highest dose activity, negative = inhibition, usual class: inhibitors; P63096; active means well fitted inhibition curve with a large enough effect, not every such curve was filed as active; inactive means no such curve, though single readings can be large or run the other way; further: potency means the concentration at half of the fitted maximal effect; nearly all actives have a fitted effect of over 30% in size
Starred values were filed as active, the others as inactive; ! = a repeat was not active; [ ] = remark or other dose. Unless noted, the call rests on the fitted dose curve; in most records, active means well fitted inhibition curve with a large enough effect (not every such curve was filed as active); inconclusive means small, poorly fitted or top-dose-only effect, or another doubt; inactive means no such curve, though single readings can be large or run the other way. Unless noted, on the % scale 0 is the no-effect control and ±100 the full control effect.

Screening COC(=O)C(O)C(O)(CCC(C)C)C(=O)OC1C(OC)=CC23CCCN2CCc2cc4c(cc2C13)OCO4 (stereo unspecified) returned Coupling enz 1, Sfp PPTase inh 11%, ALDH1A1 block 8% and GoLoco inh red 5%.
Screening O=C1OC(c2cc(I)c(O)c(I)c2)(c2cc(I)c(O)c(I)c2)c2ccccc21 returned Coupling enz 3, Sfp PPTase inh 40µM*, ALDH1A1 block -4% and GoLoco inh red -50%.
`Cc1ccc([N+](=O)[O-])cc1C` gave ALDH1A1 block inconclusive and GoLoco inh red 48%.
C=CCn1c(O)c(C(CC)=Nc2ccc3c(c2)CCC3)c(=O)[nH]c1=O was read as KDM4E inh 11%, NPSR antagonist -26%, Coupling enz 2, Sfp PPTase inh 10% and GoLoco inh red -1%.
For CC(C)(C)OC(=O)N1CC[C@H]1COc1cnc[c]([Sn]([CH3])([CH3])[CH3])c1 the results were Coupling enz 2, Sfp PPTase inh 12%, ALDH1A1 block 3%[13.5 µM] and GoLoco inh red 9%[14.2 µM].
For NC(C(=O)O)C1CC(Cl)=NO1 (stereo unspecified) the results were KDM4E inh -14%, NPSR antagonist 2%, Coupling enz 0, Sfp PPTase inh 9%, ALDH1A1 block -2% and GoLoco inh red -1%.
`O=[N+]([O-])c1ccc2nc(CCCc3nc4ccc([N+](=O)[O-])cc4[nH]3)[nH]c2c1` gave KDM4E inh -7%, NPSR antagonist 0%, Coupling enz -1, Sfp PPTase inh 10%, ALDH1A1 block 14µM* and GoLoco inh red -4%.
Screening Cc1nn(C)c(C)c1-c1cccc2c1CCC(N(C)C)C2 (stereo unspecified) returned Coupling enz -1, Sfp PPTase inh 0%, ALDH1A1 block -15% and GoLoco inh red -6%.
`C[C@@H]1O[C@H](OC2[C@@H](O)[C@H](O)C(O)[C@H](O)[C@H]2O)[C@@H](N)C[C@@H]1N=C(N)C(=O)O` (stereo partly specified) gave ALDH1A1 block -10%[13.5 µM] and GoLoco inh red 1%[14.2 µM].
Screening Cc1c2ccncc2c(C)c2c1[nH]c1ccccc12 returned KDM4E inh 13µM*, NPSR antagonist inconclusive, Coupling enz -30*!, Sfp PPTase inh 22µM*, ALDH1A1 block inconclusive and GoLoco inh red 15%.
O=C(O)C(Cl)Br (stereo unspecified) was read as ALDH1A1 block inconclusive and GoLoco inh red -31%.
O=C(NC1(C(F)(F)F)Oc2ccc(Cl)cc2O1)N1CCC2(CC1)OCCO2 (stereo unspecified) was read as KDM4E inh 16µM*, NPSR antagonist 9%[46.1 µM], Coupling enz -16, Sfp PPTase inh 79µM*, ALDH1A1 block inconclusive and GoLoco inh red -10%.
Screening CNNC returned KDM4E inh inconclusive, Coupling enz -18, Sfp PPTase inh 11µM*, ALDH1A1 block inconclusive and GoLoco inh red 28%.
CCN1C(=O)C(=Cc2ccc(C)s2)C(=O)N(CC)C1=S was read as KDM4E inh -5%, NPSR antagonist -53%, Coupling enz 5, Sfp PPTase inh inconclusive, ALDH1A1 block 7.1µM* and GoLoco inh red -22%.
For C/C=C1/C[N@@+]2(C)CC[C@]34C(=C(C=O)[C@H]1C[C@H]32)Nc1ccccc14 the results were Sfp PPTase inh inconclusive, ALDH1A1 block inconclusive and GoLoco inh red 6.3µM*.
Screening CC(N)[C@H](O)c1ccc(O)c(O)c1 (stereo partly specified) returned KDM4E inh 5.6µM*, NPSR antagonist -8%[46.1 µM], ALDH1A1 block -3% and GoLoco inh red -9%.
CC(C)c1ccc(N2C(=O)NC(=O)/C(=C/C=C/c3ccco3)C2=O)cc1 was read as KDM4E inh -17%, NPSR antagonist 6.3µM*, Coupling enz 3, Sfp PPTase inh -12%, ALDH1A1 block -9% and GoLoco inh red 126%.
C=C1CC2C(CC[C@]3(C)C(=O)CCC23)[C@]2(C)C=CC(=O)C=C12 (stereo partly specified) was read as KDM4E inh inconclusive, Coupling enz 1, Sfp PPTase inh 5%, ALDH1A1 block 28µM* and GoLoco inh red -11%.
`O=C(O)c1ccccc1-c1ccc(C=C2C(=O)N(c3ccccc3)C(=S)N(c3ccccc3)C2=O)o1` gave Coupling enz 1 and Sfp PPTase inh 50µM*.
`N[C@@H](CP(=O)(O)O)C(=O)O` gave ALDH1A1 block 8%[13.5 µM] and GoLoco inh red 3%[14.2 µM].
`CC1=CC(=O)OC2CC3OC4C[C@@H](C)C5OC6CC7O[C@]8(C)C/C=C\C9OC%10CC%11OC(CC(C)CO)CC(O)[C@]%11(C)OC%10CC9OC8C[C@]7(C)O[C@]6(C)CCC5OC4C[C@]3(C)OC12` (stereo partly specified) gave KDM4E inh 8%, NPSR antagonist 54%, Coupling enz 1, Sfp PPTase inh 11%, ALDH1A1 block 2.8µM* and GoLoco inh red 5%.
`O=C1NC(=O)C2(Cc3ccccc3N3CCCC32)C(=O)N1c1cccc(Cl)c1` (stereo unspecified) gave KDM4E inh -19%, NPSR antagonist -6%[46.1 µM], Coupling enz 1, Sfp PPTase inh -11%, ALDH1A1 block inconclusive and GoLoco inh red 16%.
Screening CN1C(=O)C(Cc2cccc3ccccc23)C(=O)N(C)C1=O returned KDM4E inh -26%, NPSR antagonist -17%[46.1 µM], Coupling enz -21, Sfp PPTase inh -46%, ALDH1A1 block inconclusive and GoLoco inh red -6%.
`C[C@H](CCC(=O)O)C[C@H](C)C[C@H](C)C(=O)/C=C(\O)[C@H](C)C[C@H](C)C/C=C/[C@@H](C)[C@@H](O)[C@@H](C)[C@@H](O)C[C@@H]1CC[C@@](C)([C@H]2CC[C@@](C)([C@@H](C)O)O2)O1` gave Coupling enz 5, Sfp PPTase inh 2%, ALDH1A1 block 3% and GoLoco inh red 12%.
Screening C/C=C1/C[C@@H](C)[C@](O)(CO)C(=O)OCC2=CCN3CC[C@@H](OC1=O)C23 (stereo partly specified) returned KDM4E inh -13%, Coupling enz 2, Sfp PPTase inh 1%, ALDH1A1 block 7% and GoLoco inh red 6%.
Screening ClC=CCl returned ALDH1A1 block -3% and GoLoco inh red -7%.
